Screens as filed in PubChem.
D1 potentiator: enhances dopamine response at the human D1 receptor | HEK293 TREx D1 cells, calcium flux, dopamine EC20 potentiation | potentiation, % at 10 µM | actives 0.036% (n = 360,000); in the data active = potentiation above about 30%
Target sequence (P21728 whole entry, looked up): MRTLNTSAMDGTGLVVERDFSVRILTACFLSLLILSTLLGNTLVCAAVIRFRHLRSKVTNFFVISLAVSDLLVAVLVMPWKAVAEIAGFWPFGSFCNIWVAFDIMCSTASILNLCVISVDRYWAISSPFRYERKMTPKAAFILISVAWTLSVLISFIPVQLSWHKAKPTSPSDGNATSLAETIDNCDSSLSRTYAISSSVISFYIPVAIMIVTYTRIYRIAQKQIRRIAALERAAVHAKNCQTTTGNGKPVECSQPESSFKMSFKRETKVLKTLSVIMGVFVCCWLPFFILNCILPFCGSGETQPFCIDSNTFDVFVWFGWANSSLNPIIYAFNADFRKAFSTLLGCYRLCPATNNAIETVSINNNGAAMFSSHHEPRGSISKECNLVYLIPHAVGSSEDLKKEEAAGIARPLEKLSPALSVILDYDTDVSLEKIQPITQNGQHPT
TRHR PAM: allosteric enhancers of human TRH receptor. P34981. TRHR cells, fluo-8 calcium fluorescence, EC20 TRH enhancement. enhancement, % at 2 µM. actives 0.66% (n = 360,000). AID 493056; in the data active = enhancement above about 30%
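Enhancer read-out: after compound pinning and an initial kinetic agonist-mode read, an EC20 of TRH (10 nM final) was injected and fluo-8 calcium signal (Ex 480/Em 530) followed at 1 s/cycle for 100 cycles in TRHR-expressing cells.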
TRHR agonist: activates the human TRH receptor; P34981; TRHR cells, calcium flux fluo-8, FDSS agonist mode; activation, % at 2 µM; actives 0.18% (n = 360,000)
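Steps: seed TRHR cells overnight; add fluo-8 no-wash Ca dye, RT 30 min–1.5 h; record 10 s baseline; pin-transfer compounds; monitor fluorescence 1 cycle/s for the agonist window. Calcium increases flag candidate agonists.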
D1 antag: antagonists of human D1 dopamine receptor. P21728. HEK293 TREx D1 cells, calcium flux, dopamine EC80; stronger effect = lower value. activity change, negative = inhibition, % at 10 µM. actives 3.2% (n = 360,000). AID 504652; in the data active = activity change below about -30%
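Tetracycline-induced HEK293 T-REx cells with force-coupled D1 receptor were loaded with a no-wash calcium dye. Compound was added after a 10 s baseline and read kinetically for 180 s; EC80 dopamine was then added and calcium flux followed another 180 s.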
D1 ag: activates the human D1 dopamine receptor. P21728. HEK293 T-REx D1 cells, calcium flux, agonist mode. activation, % at 2 µM. actives 1% (n = 360,000). AID 504660
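Agonism was scored from calcium flux recorded over 180 s (1 read/s) after pintool compound addition, following a 10-cycle baseline. Cells were inducible force-coupled HEK293 TREx D1, plated overnight at 30 C and loaded with no-wash calcium dye.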
Large screens that a line does not name were inactive. Hits are enriched below; roughly 4.7% of the tested compounds scored in any of these assays. Rule as the data show it, unless noted: active = activation above about 30%; inactive = the rest.

CCn1c(CNc2ccc(OC)cc2)nnc1SCC(=O)N1CCCc2ccccc21	none
COc1cccc(N2CCN(c3ccc(N4C(=O)CCC4=O)cc3[N+](=O)[O-])CC2)c1	none
Cc1nn(CCCC(=O)NCCc2ccccc2)c(=O)c2nn(-c3ccccc3)c(C)c12	D1 antag -36.1
COc1ccccc1-c1ccc(=O)n(CC(=O)NC2CCc3ccccc32)n1 (configuration not stated)	D1 ag 88.2
Cc1ccc2c(CC(=O)Nc3ccc(S(=O)(=O)N4CCCC(C)C4)cc3)coc2c1 (configuration not stated)	none
COc1ccc(OC)c(-c2noc(N3CCN(c4cc(C)ccc4C)CC3)n2)c1	none
Cc1ccc2c(CC(=O)Nc3ccc(S(=O)(=O)N4CCCCC4)cc3)coc2c1	D1 antag -72.7
COc1cc([N+](=O)[O-])ccc1NC(=O)N1CCC2(CC1)Nc1ccccc1-n1cccc12	none
CNc1nc(-c2ccc3c(c2)CCN3C(=O)CC(C)(C)C)c(C)s1	D1 antag -35
Cc1ccc(Cl)cc1-n1ncc2c(Nc3ccc4c(c3)OCCO4)ncnc21	none
CCOc1ccc(-n2ccnc2SCC(=O)Nc2ccc3c(c2)OCO3)cc1	none
CN(C)c1ccc(CNC(=O)C2CCCN(S(=O)(=O)c3ccc4c(c3)CCCC(=O)N4)C2)cc1 (configuration not stated)	none
CCCCNC(=S)Nc1cc(S(=O)(=O)N2CCCCC2)ccc1C	D1 antag -37
CCOC(=O)Cn1c(=O)n(C2CCCCC2)c2nc(-c3cccc(C)c3)nc(C(N)=O)c21	D1 antag -86
CCc1cccc(NC(=O)CCCSc2nc3ccccc3[nH]2)c1	D1 antag -36
Cc1ccsc1/C=N/NC(=O)c1cc(-c2ccncc2)nc2ccccc12	TRHR PAM 36
CC(=O)c1ccc(C(=O)Nc2ccc3c(c2)C(=O)NC3=O)cc1	D1 antag -35
CC1=C(C(=O)Nc2ccc(C)cc2C)C(c2cccs2)n2nc(SCc3ccc(Cl)cc3)nc2N1 (configuration not stated)	none
CCCN1C(=O)C(Cc2nc3ccccc3c(=O)n2CC)c2cc(Br)ccc21 (configuration not stated)	none
NC1=NC2(CCCCC2)N=C(Nc2ccc(Br)cc2)N1	D1 antag -37
COc1cccc(-c2csc(-c3c(N)c(C(=O)c4ccccc4)n4ccccc34)n2)c1	none
COc1cccc(NC(=O)Cn2c(=O)n(CC(=O)NCc3ccc(C)cc3)c(=O)c3sccc32)c1	none
Cn1cc(CN2CCC(CO)(CCCc3ccccc3)CC2)c(-c2ccccc2)n1	D1 ag 47.0
Cc1cc2c(s1)c1cnn(Cc3ccc(C)c(F)c3)c(=O)c1n2C	none
CC1CCC(NC(=O)C2(C)Cc3ccccc3C(=O)N2Cc2ccc(Cl)cc2)CC1 (configuration not stated)	D1 antag -52
COc1cccc(NC(=O)CC2Nc3cc(C)c(C)cc3NC2=O)c1 (configuration not stated)	none
NS(=O)(=O)c1ccc(CCNC(=O)c2cc(=O)[nH]c3ccccc23)cc1	none
CC(C)CCn1c(=O)c2sccc2n2c(CCCC(=O)N3CCC(N4CCCCC4)CC3)nnc12	D1 antag -45
Cc1ccc(OCCn2cnc3c2c(=O)n(C)c(=O)n3C)cc1	D1 antag -31.7
O=C1C(=O)N(C2CCN(S(=O)(=O)c3ccc(F)cc3)CC2)CCN1Cc1ccccc1	none
O=C(NCC1(N2CCCCC2)CCCCC1)c1cccc(S(=O)(=O)Nc2ccc(F)cc2)c1	D1 antag -38
CC(=O)c1cccc(NC(=O)c2nc(-c3ccccc3)n(-c3ccccc3C)n2)c1	none
COc1ccc(Cc2noc(CN3CCN(c4ccc(Cl)cn4)CC3)n2)cc1OC	D1 antag -31
CSc1cccc(NC(N)=O)c1	none
COC(=O)c1c(NC(C)=O)c2c3c(sc2n1Cc1cc(C)ccc1C)CCCC3	none
O=C(OCc1ccco1)c1ccc2c(c1)N(Cc1cccc(F)c1)C(=O)c1ccccc1S2	none
COc1ccc(C2CC(=O)Nc3c2c(C)nn3-c2nncc(-c3ccc(C)cc3)n2)c(OC)c1OC (configuration not stated)	none
COc1ccccc1N1CCN(CC(O)COCc2cccs2)CC1 (configuration not stated)	D1 antag -37
COc1cc2[nH]c(C(=O)NCc3ccccc3)cc2c(OC)c1OC	D1 antag -36.0
NC(=O)c1ccccc1NC(=O)c1ccccc1Cl	none
